Bioassay records as filed in PubChem BioAssay.
Only some compounds are listed: those with a hit (about 17% of all), similar ones and a draw of the others.
ClpP mod: qHTS Assay for Activators of ClpP; ATP-dependent Clp protease proteolytic subunit (Bacillus subtilis (strain 168)), P80244; purified B. subtilis ClpP, FRET peptide cleavage, 20 min; Potency, µM (titrated, usually from 57.5 µM), for inactives: at the top dose activity change, negative = active; 1.9% of 340,000 active; active means well fitted falling curve with a large enough effect; inconclusive means small, poorly fitted or top-dose-only effect; inactive means no such curve, though single readings can be large or run the other way; further: the source files actives as falling curves though it sought activators and does not explain the sign; nearly all actives have a fitted effect of over 65% in size
Target sequence (P80244 whole entry, looked up): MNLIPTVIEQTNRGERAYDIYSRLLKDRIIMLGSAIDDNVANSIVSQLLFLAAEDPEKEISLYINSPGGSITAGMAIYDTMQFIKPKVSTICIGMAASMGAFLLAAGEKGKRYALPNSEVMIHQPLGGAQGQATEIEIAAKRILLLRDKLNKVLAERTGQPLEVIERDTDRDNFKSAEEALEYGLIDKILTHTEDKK
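Buffer: 100 mM Tris/HCl pH8, 100 mM KCl, 0.05% low protease BSA, 2.5% glycerol, 0.01% Tween-20. ClpP 10 microg/mL final; 20 min RT; delta FRET normalized to ADEP and DMSO controls.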
TDP1 cell CPT: qHTS for Inhibitors of human tyrosyl-DNA phosphodiesterase 1 (TDP1): qHTS in cells in presence of CPT; AID 686979, 2013; 12% of 420,000 active; chicken DT40 Tdp1-/-;hTDP1 cells + 20 nM CPT, ATP luminescence, 48 h; Potency, µM (series often up to 46.2 µM), inactives show at the highest dose activity change, negative = growth inhibition, most hits filed as inhibitors; further: on the % scale 0 is the no-effect control and ±100 the full control effect; nearly all actives have a fitted effect of over 55% in size
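Cell growth measured by CellTiter-Glo luminescence after a minimum 48 h, 37 C compound exposure with 20 nM CPT in Tdp1-knockout DT40 cells stably expressing hTDP1, seeded 400/well; qHTS titration format.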
DT40 TDP1 no CPT: qHTS for Inhibitors of human tyrosyl-DNA phosphodiesterase 1 (TDP1): qHTS in cells in absence of CPT. AID 686978, 2013. 15% of 420,000 active. DT40 Tdp1-/- hTDP1 cells, no CPT, ATP luminescence, 48 h. Potency, µM (doses to about 46.2 µM), for the others: top-dose activity change, negative = growth inhibition, actives largely listed as inhibitors; further: on the % scale 0 is the no-effect control and ±100 the full control effect; nearly all actives have a fitted effect of over 55% in size
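Growth of hTDP1-complemented DT40 Tdp1-knockout cells is measured by ATP luminescence after at least 48 hr compound exposure at 37 °C, with DMSO substituting for the 20 nM CPT used in the parallel screen.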
TDP1 inh: qHTS Assay for Inhibitors of Tyrosyl-DNA Phosphodiesterase (TDP1) | recombinant TDP1, AlphaScreen DNA substrate cleavage | Tyrosyl-DNA phosphodiesterase 1 (Homo sapiens), Q9NUW8 | 0.28% of 350,000 active | Potency, µM (highest dose often 130 µM), for the others: at the top dose activity change, negative = inhibition, hits mostly inhibitors | AID 485290, 2010; further: on the % scale 0 is the no-effect control and ±100 the full control effect; nearly all actives have a fitted effect of over 40% in size
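Compounds were preincubated with Tdp1 (1 nM final) for 15 min at room temperature before substrate (15 nM final) started a 5 min reaction; beads (10 ug/ml final) were then added for 10 min before AlphaScreen detection.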
Numbers without * were called inactive; ? = inconclusive; / = no result shown; ! = a repeat was not active; [ ] = dose if it differs, or a comment. Unless noted, the call rests on the fitted dose curve; in most records, active means well fitted curve in the direction sought with a large enough effect; inconclusive means small, poorly fitted or top-dose-only effect, or another doubt; inactive means no such curve, though single readings can be large; an effect the other way counts as inactive or inconclusive. Potency means the concentration at half of the fitted maximal effect.

SMILES	ClpP mod	TDP1 cell CPT	DT40 TDP1 no CPT	TDP1 inh
COc1cc(-c2noc(C)c2C#Cc2ccccn2)cc(OC)c1OC	-3%	0.65µM*	1µM*	/
COc1ccc(CN(C(=O)c2nsc(Cl)c2Cl)C(C(=O)NC2CCCC2)c2ccc(C)cc2)cc1 (stereo not given)	/	12µM*	15µM*	3%
Cc1c(Cl)c([N+](=O)[O-])nn1CCCC(=O)Nc1c(C)n(C)n(-c2ccccc2)c1=O	1%	-19%	-12%	0%
COc1ccc(C)cc1N(C(=O)c1ccc(F)cc1)c1nc2ccccc2s1	-10%	?	16µM*	3%
Oc1ccccc1Nc1ncnc2c1oc1ccccc12	1%	-21%	-29%	3%
CC1(C)Cc2c(sc(NC(=O)C(=O)N3CCOCC3)c2C(N)=O)CO1	2%	-18%	20%	6%
OCCN1CCN(c2nc(NCc3ccco3)c3ccccc3n2)CC1	?	-26%	-14%	5%
COc1cc(/C=C2\NC(=S)N(C)C2=O)ccc1OCc1cccc(F)c1	3%	-3%	-20%	/
Cc1cccc(NC(=O)CSc2nncn2-c2ccccn2)c1	/	0%	1%	2%
CCOCCCN1CN(Cc2ccccc2)CNC1=S	-3%	8%	6%	-1%
CN1C2CCC1CC(NC(=O)c1ccc(Cl)cc1)C2 (stereo not given)	/	-2%	-4%	4%
CN(C)CCCNc1ncnc2sc(-c3ccccc3)cc12	4%	?	16µM*	/
CCc1[nH]nc(C(=O)N2CCCC(N3CCN(c4ccccc4C)CC3)C2)c1C (stereo not given)	-2%	16µM*	?	5%[56.1 µM]
C=CCC[C@H](Cc1ccc(F)cc1)C(=O)OC[C@H](Cc1c[nH]c2ccccc12)NC(=O)[C@@H](CC=C)CC(=O)N(CCO)Cc1ccccc1	-3%	?	?	3%
O=C(Nc1ccccc1)c1nc[nH]c1C(=O)NCCNC(=O)c1[nH]cnc1C(=O)Nc1ccccc1	4%	13µM*	18µM*	-1%
COC(=O)[C@@]12CCCN1[C@H](c1ccc(-c3ccc(Cl)c(Cl)c3)cc1)[C@H]1C(=O)N(C)C(=O)[C@H]12	0%	?	12µM*	4%
CCCNC(=O)c1cc2cc([N+](=O)[O-])ccc2s1	1%	-26%	-17%	1%
CC1(C)O[C@@H]1COc1c2ccoc2cc2oc(=O)ccc12	-5%	12µM*	18µM*	1%
C/C=C(\C)C(=O)NCCN1C2=NC[C@H](Cc3ccccc3)N2C[C@@H]1Cc1ccc(OC)cc1	-1%	?	?	/
COCCNC(=O)CN1C(=O)COc2ccc(S(=O)(=O)N3CCOCC3)cc21	-11%	-26%	-7%	5%
C[C@H]1CN([C@@H](C)CO)C(=O)CCCn2cc(nn2)CO[C@@H]1CN(C)S(C)(=O)=O	-5%	23%	-14%	/
Cc1cccc(NC(=O)N2CC=C(c3c[nH]c4ccccc34)CC2)c1C	-29%	16µM*	23µM*	3%
CCc1ccccc1NC(=O)CSc1nc2n[nH]c(C)c2c(=N)n1-c1cccc(C)c1	18%	7.3µM*	3.7µM*	5%
Cc1ccc(C(O)(C(=O)NNc2ccc3ccccc3n2)c2ccc(C)cc2)cc1	-1%	?	?	11%
CCCCCCn1c(CNC(=O)c2ccccc2)nc2ccccc21	0%	?	?	6%
SMILES	ClpP mod	TDP1 cell CPT	DT40 TDP1 no CPT	TDP1 inh
C=CC[C@@H](CC(=O)N(CCO)Cc1ccccc1)C(=O)N[C@H](C)COC(=O)[C@@H](CC=C)Cc1ccc(F)cc1	-2%	?	?	0%
COc1ccccc1N(CC(=O)Nc1ccc2c(c1)OCO2)S(=O)(=O)c1ccc(C)cc1	-4%	23µM*	8.2µM*	/
N#Cc1c(Nc2ccccc2C(F)(F)F)s[nH]c1=O	/	21µM*	21µM*	-5%
CC1CC(C)CN(C(=O)c2ccncc2)C1 (stereo not given)	0%	0%	-18%	8%
COCCNc1c(-c2ccc(O)cc2)nc2ccc(Cl)cn12	10%	33µM*	-101%	2%
CC1(C)CC(=O)c2cc(OCC(=O)N3CCN(c4ccccc4F)CC3)ccc2O1	?	-15%	-16%	-3%
Cc1ccc(-c2cc3nc(-c4ccccc4)cc(NCCCO)n3n2)cc1	4%	?	?	/
CCC1(c2ccc(F)cc2)NC(=O)N(CC(=O)NCc2ccc(F)cc2)C1=O (stereo not given)	-1%	-21%	15%	/
CC(=O)N1CCN(c2ccccc2NC(=O)c2cccc3c(Cl)cccc23)CC1	0%	15µM*	?	/
COc1cccc(C(=O)/C=C/c2ccc(OCC#N)c(OC)c2)c1	-27%	21µM*	13µM*	4%
COc1ccc(C2OC(=O)CC2C(=O)NCc2ccc(Cl)cc2)cc1OC (stereo not given)	/	14%	-21%	-2%
Cc1ccc(C)c(NC(=O)c2cc(S(=O)(=O)N3CCCCCC3)ccc2F)c1	-1%	16µM*	?	5%
Cc1ccc(S(=O)(=O)N2C[C@H]3C(=O)C[C@@H](c4ccc(Cl)cc4)N(S(=O)(=O)c4ccccc4C)[C@H]3C[C@H]2c2ccc(Cl)cc2)cc1	-1%	-16%	?	/
COc1ccc(N2CCN(C(=O)CN(c3ccccc3)S(=O)(=O)c3ccc(OC)cc3)CC2)cc1	-2%	?	21µM*	5%
COc1cccc(N(CC(=O)N2CCN(c3ccccc3OC)CC2)S(C)(=O)=O)c1	0%	-9%	?	5%
CCCNC(=O)CSc1nnc(-c2ccco2)n1C	-4%	23µM*	13µM*	3%
Cc1cccc(Cn2c(=O)n(CCc3ccccc3)c(=O)c3c(C)c(C)sc32)c1	3%	21µM*	?	5%
Cc1ccc(Sc2ncccc2[N+](=O)[O-])cc1	/	24%	-4%	/
Cc1cnc(C(=O)N2CCCC(N3CCN(c4ccccc4C)CC3)C2)cn1 (stereo not given)	1%	18µM*	?	0%
CCCOc1ccc(CNC(=S)Nc2ccccc2)cc1Cl	1%	?	16µM*	/
Cc1ccc(S(=O)(=O)NC(=O)C2(C)CCN2C(=O)C2(c3ccc(Cl)cc3)CC2)cc1 (stereo not given)	-1%	-7%	-8%	/
CCc1c(C)nc2ncnn2c1N1CCC(C(=O)Nc2ccc(C)cc2)CC1	2%	21µM*	15µM*	3%
CCC(C)NC(=S)Nc1ccc(C(=O)OC)cc1 (stereo not given)	/	-9%	?	-4%
Cc1ncoc1C(=O)NC1CCCc2c1cnn2-c1ccc(C(C)(C)C)cc1 (stereo not given)	-14%	7.3µM*	7.3µM*	6%
Cc1ccc(-c2cc(C(=O)NCc3cnn(C)c3C)c3cc(Br)ccc3n2)cc1	-13%	?	?	3%
CN1CCN(S(=O)(=O)c2ccc(N3CCN(C(=O)c4ccccc4)CC3)nc2)CC1	/	-5%	?	-1%
CC(C)CN(C[C@@H](O)[C@H](Cc1ccccc1)NC(=O)O[C@H]1CO[C@H]2OCC[C@H]21)S(=O)(=O)c1ccc(N)cc1	/	-6%	?	/
OCC1OC(n2cnc3ncccc32)C(O)C1O (stereo not given)	2%	7.3µM*	6.5µM*	/
COc1ccc(CN(CC2CCC(C(=O)O)CC2)C(=S)Nc2ccc(C)c(Cl)c2)cc1 (stereo not given)	3%	8%	-5%	1%
